An excerpt weighted towards active compounds, which were near 2.4% of everything screened.
CHO-K1 Ca antag – nonselective inhibitor or artifact in parental CHO-K1 cells. ATP-induced calcium, Fluo-8 fluorescence. inhibition, % at 3 µM. 360,000 compounds, 0.6% hits;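 active means inhibition above a per-plate cutoff, the plate's mean sample inhibition plus 3 SD, cut at about 24% in these data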;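 further: 0% = DMSO plus EC80 ATP and 100% = DMSO alone without ATP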
CHRM1 agonist – human M1 muscarinic receptor agonists, primary screen, Fluo-8 calcium fluorescence, CHO-K1 cells, HTS. activation, % at 3 µM. Muscarinic acetylcholine receptor M1 (Homo sapiens), P11229. 360,000 compounds, 0.33% hits. CHO-K1 hM1, agonist mode; 0% DMSO, 100% acetylcholine EC100. AID 588814, 2011;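 active means activation above the run's mean compound activation plus 3 SD, cut at about 16% in these data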;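 further: peak over basal fluorescence ratio within a 140 s kinetic read after compound addition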
CHRM1 antagonist – human M1 muscarinic receptor antagonists, primary screen, CHO-K1 cells, Fluo-8 calcium fluorescence, 1536-well | Muscarinic acetylcholine receptor M1 (Homo sapiens), P11229 | AID 588852, 2011 | inhibition, % at 3 µM | 360,000 compounds, 1.3% hits | CHO-K1 hM1, ACh EC80 antagonist;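 active means percent inhibition above its own plate's cutoff, namely the mean of that plate's compound wells plus 3 SD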;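 further: peak over basal fluorescence ratio during 140 s after agonist addition; 0% = ACh EC80 plus DMSO and 100% = DMSO alone without agonist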
CHO-K1 Ca ag – counter-screen for M1 agonists: effect in parental CHO-K1 cells. Fluo-8 calcium fluorescence; scaled to maximal ATP response, vehicle zero. activation, % at 3 µM. 360,000 compounds, 0.48% hits; in the data active means activation above about 15%;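 further: untransfected CHO-K1 host cells lacking M1 receptor as counterscreen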
CHRM1 PAM – human M1 muscarinic receptor positive allosteric modulators, primary screen, CHO-K1 cells, Fluo-8 calcium fluorescence, 1536-well; Muscarinic acetylcholine receptor M1 (Homo sapiens), P11229; activation, % at 3 µM; AID 588819, 2011; CHO-K1 hM1, ACh EC20; 0% = ACh EC20, 100% = maximal ACh; 360,000 compounds, 0.088% hits; in the data active means activation above about 19%, passing the limit was not always enough
M1 PAM parental – nonselective calcium activators in parental CHO-K1 cells, primary screen, counter-screen for M1 PAM project, cell-based, Fluo-8 calcium fluorescence, full deck, 1536-well. ATP EC20; 0% at ATP EC20, 100% at ATP max. activation, % at 3 µM. 360,000 compounds, 0.02% hits. AID 602247, 2012;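 active means activation above the run cutoff, the mean activation of all test compounds plus 3 SD, cut at about 40% in these data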;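 further: peak over basal fluorescence ratio in a 140 s read after ATP addition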
Numbers without * were called inactive.

SMILES	CHO-K1 Ca antag	CHRM1 agonist	CHRM1 antagonist	CHO-K1 Ca ag	CHRM1 PAM	M1 PAM parental
O=C(NCc1ccc2c(c1)OCO2)C1CCCN(S(=O)(=O)c2cccnc2)C1 (stereo not given)	48*	0	-6	0	12	-9
O=C(NCCCN1CCCC1=O)C1CCN(S(=O)(=O)c2c(Cl)cccc2Cl)CC1	11	-4	2	0	3	5
Cc1ccc(S(=O)(=O)NC(=O)N(C)C2CCCCC2)cc1	-1	-3	-17	0	12	0
Cc1c(N2C(=O)/C(=C/C3CC=CCC3)SC2=S)c(=O)n(-c2ccccc2)n1C (stereo not given)	-6	-9	73*	1	-24	-4
COc1cccc2cc(C(=O)C3=C(O)C(=O)N(CCN4CCOCC4)C3c3cccc(Cl)c3)oc12 (stereo not given)	27*	5	-11	-1	18	8
COc1ccccc1-n1c(CNC(=O)c2ccco2)n[nH]c1=S	0	-3	3	1	1	-11
COc1cc(C(=O)NNC(=S)NC(=O)/C=C/c2ccccc2)cc(OC)c1OC	-8	23*	-2	11	4	15
c1ccc(CN2CCC(N3CCN(Cc4ccc5c(c4)OCO5)CC3)CC2)cc1	-10	-4	24	4	-18	11
CN(CCO)C(=O)C1CCN(c2ncc(C(F)(F)F)cc2Cl)CC1	-8	-5	4	4	0	23
C[N+]1(CC(=O)Nc2ccc(F)cc2)CCN(C(=O)c2ccco2)CC1	-13	-8	56*	0	-20	22
CCOC(=O)N1CCC(NCCNC(=O)c2ccc(F)cc2)CC1	-21	63*	68*	0	-33	17
S=C(NCc1ccccc1)Nc1ccc(Cl)cc1	22	-6	17	12	-23	-4
CC(=C/c1ccccc1)/C=N/n1c(-c2ccncc2)n[nH]c1=S	-4	30*	-1	0	5	0
CC1CN(C(=O)c2ccc(NS(=O)(=O)c3ccc(C(C)(C)C)cc3)cc2)CC(C)O1 (stereo not given)	0	39*	19	25*	-3	-14
COc1cc(C(=O)Nc2ccc3c(c2)N(C(=O)CCN(C)C)c2ccccc2CC3)cc(OC)c1OC	-3	-14	27*	0	-33	16
COc1cc(/C=C2/SC(=S)N(c3c(C)n(C)n(-c4ccccc4)c3=O)C2=O)ccc1O	18	-5	3	11	-8	-9
O=C(NC1CC1)c1ccc(-c2cnc3cccnn23)cc1	0	-1	-6	0	3	4
FC(F)(F)c1cccc(CNC(=S)Nc2ccccc2)c1	27*	0	-3	3	-2	-8
Cc1ccc(N2CC(O)(c3cccs3)[N+]3=C2CCCC3)cc1 (stereo not given)	-13	-8	40*	0	-22	-9
Cc1nc(NC(=O)CSc2ccc(-c3nc4ccccc4[nH]3)cn2)sc1C	4	-7	2	16*	1	5
CC(C)(C)OC(=O)CNC(=O)c1[nH]cnc1C(=O)Nc1ccc(Cl)cc1	1	-4	3	0	0	-12
O=C(Nc1ccncc1)c1ccccc1F	-6	-2	-19	0	3	1
CCCCn1c(N)c(N(CC(C)C)C(=O)CCS(=O)(=O)c2ccc(C)cc2)c(=O)[nH]c1=O	-11	-2	-7	0	3	7
CCCC(C(=O)Nc1ccc(S(=O)(=O)N2CCOCC2)cc1)c1ccccc1 (stereo not given)	1	20*	7	19*	1	16
COc1ccc(NC(=O)CN2CCN(CC(=O)Nc3ccccc3Cl)CC2)c(OC)c1	-22	-2	-10	1	6	19
CCOC(=O)N1CCN(C(=O)C2CCCCC2)CC1	-1	-3	-8	3	3	13
